Compound activity deposited in PubChem by Broad Institute.
Only a sample is shown.
aSyn 5UTR act – Activators via SNCA 5'UTR binding, MLPCN | alpha-synuclein 5'UTR reporter, activators screen | activity score, % (tested at 7.5 µM), hits read low | actives 7.1% (n = 300,000); in the data active = activity score below about -60%
Of the large screens only hits and unclear results are named; the others gave an inactive call.

COc1ccc(-c2csc(=NCCO)n2-c2ccccc2)cc1	aSyn 5UTR act -98.8
CCOc1ccc(N=C2NC(=O)S/C2=C\c2ccc(N(C)C)cc2)cc1	aSyn 5UTR act -129
CCC(C)NC(=O)c1cc(Sc2nnc(C)s2)nc2ccccc12 (stereo not drawn)	aSyn 5UTR act -67
Clc1ccc(-c2csc(N/N=C\c3cccnc3)n2)cc1	aSyn 5UTR act -77
COc1ccc(NC(=O)Nc2cccs2)cc1OC	aSyn 5UTR act -82
c1ccc(Oc2nc(-c3ccccn3)nc3ccccc23)cc1	aSyn 5UTR act -63.7
O=C(Nc1nnc(CCc2ccccc2)s1)c1ccco1	aSyn 5UTR act -87.2
c1ccc(-c2cc3nccc(-c4ccccn4)n3n2)cc1	aSyn 5UTR act -196
Cc1c(C(=O)Nc2cccc3cccnc23)oc2ccccc12	aSyn 5UTR act -118.4
O=C(NCCc1cccs1)C1CC(c2ccccc2[N+](=O)[O-])=NO1 (stereo not drawn)	aSyn 5UTR act -93
O=C(CNC(=O)c1ccc2c(c1)OCO2)Nc1ncccc1O	aSyn 5UTR act -77
CN(C)CCNc1ncnc2c1sc1nc(N3CCOCC3)c3c(c12)CC(C)(C)SC3	none
CCc1cc(C(=O)COc2ccc(F)cc2)c(O)cc1O	aSyn 5UTR act -104.4
Cc1ccccc1OCC(=O)Nc1cccc(C(=O)O)c1	none
CC(/C=C/c1ccco1)=N/NC(=O)OC(C)(C)C	aSyn 5UTR act -129
O=C(N/N=C/C(Br)=C\c1ccccc1)c1ccco1	aSyn 5UTR act -225.6
CCCCC(=NCCc1c(C)[nH]c2ccc(OC)cc12)C1=C(O)CC(c2ccccc2)CC1=O (stereo not drawn)	none
COC(=O)c1ccc(/C=C(\C#N)c2ccccn2)cc1	aSyn 5UTR act -132
COCC1CCN(Cc2nc(-c3cccs3)no2)C1 (stereo not drawn)	aSyn 5UTR act -72.4
COc1ccc(C(=S)N2CCOCC2)cc1OS(=O)(=O)c1ccccc1[N+](=O)[O-]	aSyn 5UTR act -69.8
Cc1ccc(C(=O)N2CCc3ccccc32)cc1	aSyn 5UTR act -112
O=C(Nc1ccc(CN2CCOCC2)cc1)c1cc2ccccc2o1	aSyn 5UTR act -71.4
C/C(=N/NC(=O)c1ccco1)c1ccc(NC(=O)c2ccc(F)cc2)cc1	aSyn 5UTR act -109
COc1ccc(C2=NOC(CNC(=S)N3CCOCC3)C2)cc1 (stereo not drawn)	aSyn 5UTR act -132.0
Cc1ccc(C(=O)N/N=C/c2cn(Cc3ccccc3)c3ccccc23)cn1	none
Cc1ccc(OCC(=O)c2cc(C)n(-c3ccccc3)c2C)c([N+](=O)[O-])n1	none
COC(=O)Cc1c(C)c2ccc(OC(C)C)cc2oc1=O	aSyn 5UTR act -156
CCOC(=O)C1(Cc2ccccc2Cl)CCN(C(=O)c2cc(C)on2)CC1	aSyn 5UTR act -83.5
CCC(=O)n1nc(-c2ccc(OC)cc2)nc1SC	aSyn 5UTR act -92.4
COc1ccc(OCC(=O)c2c[nH]c3ccccc23)cc1	aSyn 5UTR act -90.3
Cc1ccc(S(=O)(=O)c2ccc([N+](=O)[O-])cn2)cc1	aSyn 5UTR act -73
O=C(CSc1nnc(-c2cccc(F)c2)o1)N1CCOCC1	aSyn 5UTR act -75.4
O=[N+]([O-])c1ccccc1N/N=C/c1cc2ccccc2nc1Cl	aSyn 5UTR act -206
COc1cccc2c1C(=O)c1c(O)c3c(c(O)c1C2=O)C[C@](O)(C(C)=O)C[C@H]3O[C@@H]1C[C@@H](N)[C@@H](O)[C@@H](C)O1	none
Clc1ccc(Cl)c(OCc2cc(-c3ccccc3Cl)on2)c1	aSyn 5UTR act -154.8
COc1ccc(OCCC(=O)N2CCCCC2)cc1	aSyn 5UTR act -63
COc1ccc2nc(NC(=O)CSCC(=O)Nc3cc(C)on3)sc2c1	aSyn 5UTR act -101
COc1ccc(NC(=O)c2cn(-c3ccccc3)nc2-c2cc3ccccc3o2)cc1	aSyn 5UTR act -70.8
COc1cccc(C(=O)O/N=C(\N)c2ccccn2)c1OC	aSyn 5UTR act -74
CC(=O)Nc1ccc(NC(=O)CSc2ccc(-c3ccc4c(c3)OCO4)nn2)cc1	aSyn 5UTR act -65.7
Cn1c(SC/C=C/c2ccccc2)nnc1-c1cnccn1	aSyn 5UTR act -63
CC(C)c1ccc(/C=N/NC(=O)c2cccc(Cl)c2)cc1	aSyn 5UTR act -238.4
CCC(=O)n1nc(-c2ccco2)nc1SCc1ccccc1	aSyn 5UTR act -74.2
Cc1ccc2c3c(cccc13)-c1ccccc1C2=O	aSyn 5UTR act -110.6
Cc1occc1C(=O)Nc1ccc2c(c1)OCO2	aSyn 5UTR act -144
COc1ccc2nc(/N=C(\N)NC(=O)C(C)(C)C)nc(C)c2c1	aSyn 5UTR act -84.8
CC(=O)Nc1sc(NC(=O)c2ccc(Cl)cc2)nc1-c1cccs1	aSyn 5UTR act -72.9
CCC1(c2ccccc2)NC(=S)N(c2ccc(C)cc2)N1 (stereo not drawn)	aSyn 5UTR act -85
Cc1ccc(Cn2c(O)c(N=NC(=S)Nc3ccccc3F)c3ccccc32)cc1	none
O=C(NC(=S)N(CCc1ccccc1)CCc1ccccc1)c1ccco1	none
NC(=O)C1=C[C@H](c2ccccc2)C[C@H](OCc2ccc(CO)cc2)O1	aSyn 5UTR act -67
Cc1ccc(OCc2csc(N)n2)cc1	aSyn 5UTR act -108
Nc1nonc1-c1noc(CCCN2C(=O)c3ccccc3C2=O)n1	aSyn 5UTR act -108
O=C(c1ccncc1)N1N=C(c2ccc(Cl)cc2)CC1c1ccccc1O (stereo not drawn)	aSyn 5UTR act -128
